High-throughput results deposited in PubChem by Broad Institute.
HSF1 inh: HSF1 inhibition. hit rate 0.77% among 300,000. activity change, negative = inhibition, % at 7.5 µM (by protocol). NIH3T3-HGL HSE-luciferase, MG132-induced, luminescence 8 h; stronger effect = lower value;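 active = more than half of replicate wells show activity change below -50%, luminescence cut by over half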;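 note: luciferase reports HSF-1 transcriptional activity via heat shock element; 0% = median of DMSO wells and -100% = zero luminescence signal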
Vif inh: HIV Vif inhibition; HEK293T cells, Vif self-association by quenched fluorescence, imaging, 24 h; inhibition, % at 7.49 µM; hit rate 0.35% among 340,000; in the data active = inhibition above about 50%, passing the limit was not always enough
esBAF inh: SWI/SNF esBAF complex inhibition. AID 602393. reporter increase, % at 12.5 µM. hit rate 2% among 350,000. mouse ES cells, Bmi1-luciferase knock-in reporter, 24 h; 100% = twice the neutral-well signal; in the data active = activation above about 40%;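 note: 0% = median of the plate's neutral control wells and 100% = double that signal; a rise in the Bmi1 reporter signal indicates esBAF inhibition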
HSF-1 act: increases HSF-1 driven luciferase reporter signal | NIH3T3-HGL HSF-1 luciferase reporter, MG132, 8 h; 100% = twice DMSO control signal | activation, % at 9 µM | hit rate 1.7% among 300,000 | AID 504408;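 active = mean replicate activation of at least 50% with a set share of replicates each reaching 50%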;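 note: 0% = median of the neutral control wells and 100% = twice that signal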
* = called active by the depositor; ? = inconclusive; . = no result shown. An excerpt weighted towards active compounds, which were near 3.4% of everything screened.

SMILES	HSF1 inh	Vif inh	esBAF inh	HSF-1 act
CC(=O)C1=C(O)C(=O)N(c2ccccn2)C1c1ccc(Cl)cc1 (configuration not stated)	3	0	47*	6
C[C@@H]1CCCCO[C@H](CN(C)C(=O)CCC(F)(F)F)[C@H](C)CN([C@@H](C)CO)C(=O)c2cc(NC(=O)c3ccccc3)ccc2O1	.	.	4	.
c1ccc(-c2ccc3cnccc3n2)cc1	.	.	52*	.
O=C(c1ccncc1)N1CCN(c2ccc(F)cc2)CC1	-66*	.	-5	-73
Cc1cc(NCCN2CCOCC2)n2nc(C)c(-c3ccccc3)c2n1	-5	-6	9	-11
Cc1cc2nc(-c3ccc(SCC(=O)Nc4ccc5c(c4)OCCO5)nc3)[nH]c2cc1C	.	-4	3	.
O=C(c1cc(Br)c(Br)s1)N1CCc2ccccc2C1	.	5	42*	.
Cc1cc(C)c2cc(CN(CC3CCCO3)S(=O)(=O)c3ccc4c(c3)OCCO4)c(=O)[nH]c2c1 (configuration not stated)	28	-3	10	62*
COC(=O)c1cn[nH]c1NC(=S)Nc1ccc(C)cc1Cl	-23	-2	-7	-32
Fc1ccc(-c2csc(N3CCC(c4ccccc4)C3)n2)cc1 (configuration not stated)	14	-8	50*	41
N#Cc1ccccc1NC(=O)c1ccc(-c2ccccc2Cl)o1	14	-3	50*	12
C[C@H]1CN([C@@H](C)CO)C(=O)c2cc(NS(=O)(=O)c3ccccc3)ccc2O[C@H]1CN(C)CC1CC1	.	.	3	.
C[C@H](NC(=O)C[C@@H]1C[C@@H]2c3cc(NC(=O)CC4CC4)ccc3O[C@@H]2[C@H](CO)O1)c1ccccc1	.	.	-2	.
C/C=C/c1cnc2c(c1)C(=O)N([C@H](C)CO)C[C@@H](C)[C@@H](CN(C)C(=O)Nc1ccc(F)cc1)O2	.	.	-1	.
O=C(NCc1ccc(OC(F)(F)F)cc1)c1cccc2c1C(=O)c1ccc(N3CCCCC3)cc1S2(=O)=O	.	55*	10	.
COc1ccc([C@@H]2C[C@@H](c3ccccc3)Oc3cc(C)cc(C)c32)cc1	-12	10	-16	6
Cc1ccc(-c2noc(CSc3ccccc3)n2)cc1	37	-4	0	69*
Cc1cc(NCc2ccncc2)ccc1Br	1	3	.	0
O=C(Nc1ccccc1)OC1CCS(=O)(=O)C1 (configuration not stated)	-11	0	.	-3
CCOC(=O)/C(C#N)=C/c1cc(C)n(-c2ccccc2)c1C	-70*	-2	.	-74
C#Cc1cccc(NC(=O)c2ccc(Cl)cc2Cl)c1	9	1	53*	?
O=C(Nc1ccc2c(c1)CCC2)c1cccs1	26	-1	.	55*
COc1ccc(OC)c(/C=C/C(=O)c2ccc3c(c2)OCCO3)c1	53	-5	23	66*
CC(=O)Nc1ccc(NC(=O)CSc2nc3ccccc3o2)cc1	-2	-2	.	8
CN(CC(=O)Nc1ccc(Cl)c(S(=O)(=O)N(C)C)c1)Cc1ccccc1	12	15	65*	0
SMILES	HSF1 inh	Vif inh	esBAF inh	HSF-1 act
CCN(CC)C(=O)COc1coc(CN2CCN(c3ccccc3)CC2)cc1=O	0	-8	2	7
COc1cccc(NC(=O)Nc2nnc(Cc3ccccc3F)s2)c1	-67*	-11	8	-74
C[C@@H](NC(=O)C[C@@H]1C[C@H]2c3cc(NC(=O)NC4CCCC4)ccc3O[C@H]2[C@@H](CO)O1)c1ccccc1	.	.	-4	.
COC(=O)c1ccc(OC(=O)/C=C/c2ccco2)cc1	16	-4	-5	12
C[C@@H]1CN([C@H](C)CO)C(=O)c2ccccc2-c2ccccc2CO[C@H]1CN(C)C(=O)Nc1ccccc1	.	.	8	.
O=C(Nc1ccc2c(c1)OCO2)c1cccc(Cl)c1	24	0	64*	31
COc1cc(CNc2ccc3[nH]c(=O)[nH]c3c2)ccc1OCc1cccc(C)c1	12	4	20	26
C[C@@H]1CN([C@H](C)CO)S(=O)(=O)c2ccc(-c3ccccc3)cc2O[C@H]1CN(C)C(=O)c1ccccc1F	.	.	4	.
C/C(=N\NC(=O)c1nnn(-c2nonc2N)c1C(C)C)c1ccc2ccccc2c1	-5	4	0	-1
